Data published in PubChem BioAssay AID2315 (National Center for Advancing Translational Sciences (NCATS), 2010).
Among all 290,000 compounds or so, about 27,000 (9.3%) were called active. The sample holds actives, similar compounds and a random draw of the others, so the mix is not that of the screen. Values without a mark were called inactive. Rule as the data show it: active = inhibition mostly above about 28% (no sharp cut-off); inactive = mostly below about 43%.

test: A qHTS for Small Molecule Inhibitors of Shiga Toxin; conditions: Vero cells, Shiga toxin protein synthesis inhibition reporter; at 38.7 µM, stronger effect = higher value; also: 0% is about no effect

In order of falling inhibition:
1. C/C(=N/NC(=S)Nc1ccccc1)c1ccc2c(c1)OCO2  67.4%
2. O=C(Nc1nc2cc3c(cc2s1)OCCO3)c1cccc(S(=O)(=O)N2CCOCC2)c1  53.6%
3. CCOC(=O)c1csc(CCNC(=O)c2oc3c(Cl)cc(C)cc3c2C)n1  43.9%
4. CCCc1nnc(NC(=O)c2cc(OC)cc(OC)c2)s1  34.6%
5. O=C(Nc1ccc(Cl)cn1)c1ccc2c(c1)OCCO2  32.4%
6. O=C(Nc1cccnc1)c1cc2cc(Br)ccc2oc1=O  28.7%
7. CC(C)c1ccc(S(=O)(=O)N2CCN(C(=O)c3ccc(N4CCCC4)c([N+](=O)[O-])c3)CC2)cc1  25.8%
8. O=C(Nc1cccnc1)c1cccc(S(=O)(=O)N2CCCC2)c1  23.2%
9. N#Cc1ccccc1NC(=O)c1ccc2c(c1)OCO2  22.7%
10. CCOC(=O)c1ccc(NC(=O)c2ccc(NC(=O)C3CCCO3)cc2)cc1 (stereo not drawn)  21.1%
11. Cc1ccc(C)c(S(=O)(=O)N2CCCOC2CNC(=O)C(=O)NC2CCCCC2)c1 (stereo not drawn)  20.6%
12. O=C(CN1CCc2cc3c(cc2C1)OCCCO3)Nc1ccccc1  18.6%
13. COc1ccc(N(C(=O)CNC(=O)c2ccco2)C(C(=O)NCC2CCCO2)c2ccccc2)cc1Cl (stereo not drawn)  15.8%
14. Cc1onc(C(=O)NCc2ccc(F)cc2)c1[N+](=O)[O-]  15.4%
15. CCOC(OCC)OCC  11.5%
16. O=C(Nc1cccc(S(=O)(=O)Nc2ccc(Cl)cc2)c1)c1ccc2c(c1)OCCO2  11.3%
17. COC(=O)CN1C(=O)[C@H]2[C@@H](C3CC3)N3C(=O)CN(Cc4ccc(-c5ccccc5)cc4)C(=O)[C@@]3(Cc3ccccc3)[C@H]2C1=O  9.74%
18. COc1ccc(C(=O)Nc2cccnc2)cc1C(=O)Nc1cccnc1  9.57%
19. COCCCN1C(=O)c2ccc(C(=O)OCC(=O)NCc3ccccc3OC)cc2C1=O  9.09%
20. Cc1ccnc(NC(=O)C2CCN(S(=O)(=O)c3c(C)c(C)cc(C)c3C)CC2)c1  8.68%
21. O=C(Cc1ccccc1F)NC1CCSc2ccccc21 (stereo not drawn)  8.44%
22. CC(C)CC(CCc1ccccc1)OS(N)(=O)=O (stereo not drawn)  7.41%
23. COCc1nnc(NC(=O)CS(=O)(=O)Cc2ccccc2)s1  3.05%
24. COc1ccccc1CNC(=O)c1ccc(CS(=O)(=O)c2ccccc2)o1  2.09%
25. Cc1cccc(NC(=O)c2cc([N+](=O)[O-])ccc2N2CCN(C)CC2)c1  1.74%
26. COc1ccc(NS(=O)(=O)c2cc3c(cc2C)N(C(C)=O)CCO3)cc1  0.181%
27. COc1ccc(S(=O)(=O)N2CCOCC2)cc1C(=O)Nc1nc2ccccc2s1  -1.04%
28. O=C(NCCS(=O)(=O)c1ccc(Br)cc1)c1ccccc1Cl  -1.37%
29. Cc1cccc(NC(=O)c2sc(-c3ccccc3)nc2-c2ccc([N+](=O)[O-])cc2)c1  -1.42%
30. COc1ccc(NC(=O)N2CCCC2C(=O)NCc2ccccc2Cl)cc1 (stereo not drawn)  -3.06%
31. CC(=O)N1c2ccc(S(=O)(=O)N3CCC(C(=O)NC4CCCC(C)C4C)CC3)cc2CC1C (stereo not drawn)  -3.25%
32. CCC(=O)Nc1nnc(S(=O)(=O)N2CCCc3ccccc32)s1  -3.3%
33. CCOCCCNC(=O)c1cn(CC(C)C)c(=O)c2c1c1ccccc1n2C  -4%
34. CCC1(CC)Cc2ccccc2-c2nc(CCl)[nH]c(=O)c21  -4.46%
35. Cc1ccc2[nH]c(=O)c(CN(C)S(=O)(=O)c3cccc4nonc34)cc2c1  -4.87%
36. CC(=O)c1ccc2c(c1)OCCOCCOc1ccc(C(C)=O)cc1OCCOCCO2  -5.3%
37. CC(=O)c1c(C)oc2ccc(NS(=O)(=O)c3ccccc3)cc12  -6.31%
38. COC(=O)c1cc(NC(=O)c2cc(C(C)(C)C)nn2Cc2cccc(C)c2)ccc1N1CCOCC1  -6.65%
39. C/C(=N\NC(=O)C1(C)CC1(Br)Br)c1ccc(C)cc1C (stereo not drawn)  -7.42%
40. CC(C)c1ccc(NC2CCCN(C(=O)c3ccncc3)C2)cc1 (stereo not drawn)  -8.11%
41. CCc1ccc(OCC(O)CN2CCN(CCO)CC2)cc1 (stereo not drawn)  -8.28%
42. O=C(Nc1ccc(C(=O)O)cc1)/C(=C\c1ccccc1)NC(=O)c1ccc(Br)cc1  -9.04%
43. CCOc1ccc(NC(=O)CCC(=O)NNC(=O)NC2CCCCC2)cc1  -9.72%
44. CC(C)CC(=O)c1c[nH]c(C(=O)NCc2ccccc2)c1  -10%
45. Cc1ccc(C(=O)Nc2nnc(-c3ccncc3)s2)o1  -10.6%
46. CCOc1ccccc1-c1cc(C(=O)N2CCOCC2)c2ccccc2n1  -10.7%
47. CCC(C)(C)NC(=O)C(c1ccc(O)cc1)N(Cc1ccco1)C(=O)CCC(=O)Nc1ccccn1 (stereo not drawn)  -12.1%
48. O=C(Nc1ccc2c(c1)OCO2)c1sc2cc(Cl)ccc2c1Cl  -13.4%
49. Cc1ccccc1/C=C\c1nc(O)c([N+](=O)[O-])c(=O)[nH]1  -14.2%
50. CC(Sc1nc(-c2ccccc2)cc(C(F)(F)F)n1)C(=O)Nc1ccc2c(c1)OCO2 (stereo not drawn)  -14.3%
51. CC(NC(=O)c1ccco1)c1ccc2c(c1)OCO2 (stereo not drawn)  -15.1%
52. Cc1ccccc1C(=O)NC(=S)Nc1ccc(N2CCN(C(=O)c3ccccc3)CC2)cc1  -15.7%
53. CCOc1ccccc1-c1cc(C(=O)N/N=C(\C)c2cccnc2)c2ccccc2n1  -30.4%

For `Cc1onc(NC(=O)c2ccc([N+](=O)[O-])o2)c1Br`, the inhibition was 71.2% (active).
With `Cc1cccc(NC(=O)c2ccc([N+](=O)[O-])o2)c1` the inhibition was 55.5% (active).
In the case of `O=C(Nc1nc2ccccc2s1)c1ccc2c(c1)OCO2`, the inhibition is reported as 39.2% (active).
With `COCc1nnc(NC(=O)c2ccc3c(c2)OCO3)s1` the inhibition was 59.3% (active).
In the case of `O=C(Nc1ccccc1)c1ccc2c(c1)OCO2`, the inhibition is reported as 58.7% (active).
For `O=C(Nc1cccnc1)c1noc2c1CCCCC2`, the inhibition was 29% (active).
With `O=C(Nc1ccccc1)c1ccc2c(c1)OCCCO2` the inhibition was 58.6% (active).
With `CC(Sc1nc2cc(Cl)ccc2s1)C(=O)Nc1ccc2c(c1)OCO2` (stereo not drawn) the inhibition was 0% (active).
With `O=C(Nc1cccnc1)c1ccc2c(c1)OCO2` the inhibition was 33% (active).
In the case of `Cc1nc(NC(=O)c2ccc3c(c2)OCCO3)ccc1Br`, the inhibition is reported as 90.6% (active).
